Screens: PubChem, National Center for Advancing Translational Sciences (NCATS)
Compounds with a hit are over-represented: about 3.8% of the library has one in this group of screens.
GFP derepression = derepresses silenced GFP locus in mouse C127i cells | Potency, µM (top dose mostly 46.1 µM), without a hit: at the top dose GFP derepression (activation) | mouse C127i GFP locus derepression, cytometry, 30 h | 68,000 tested, 0.09% active | AID 597; also: % of control where 0% means no effect
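Locus derepression in mouse mammary C127i cells whose integrated CMV-GFP reporter is normally silent; GFP expression after 30 h compound treatment was quantified by counting fluorescent cells.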
TSHR ag = TSH receptor (human) agonism | P16473 | HEK293-CNG-TSHR cells (CNG channel as cAMP sensor), membrane potential dye, cAMP | Potency, µM (top dose mostly 57.1 µM), for the others: at the top dose activation, actives largely listed as activators | 73,000 tested, 0.48% active; active = well fitted activation curve with a large enough effect in the main read-out, with a control signal flat, not every such curve was filed as active; inconclusive = small, poorly fitted or top-dose-only effect, or a change in a side signal; inactive = no such curve, though single readings can be large or run the other way; % of control where 0% means no effect;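 also: the control signal comes from parental cells without the receptor; potency is read from the fitted curve at half-maximal effect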
Target sequence (P16473 whole entry, looked up): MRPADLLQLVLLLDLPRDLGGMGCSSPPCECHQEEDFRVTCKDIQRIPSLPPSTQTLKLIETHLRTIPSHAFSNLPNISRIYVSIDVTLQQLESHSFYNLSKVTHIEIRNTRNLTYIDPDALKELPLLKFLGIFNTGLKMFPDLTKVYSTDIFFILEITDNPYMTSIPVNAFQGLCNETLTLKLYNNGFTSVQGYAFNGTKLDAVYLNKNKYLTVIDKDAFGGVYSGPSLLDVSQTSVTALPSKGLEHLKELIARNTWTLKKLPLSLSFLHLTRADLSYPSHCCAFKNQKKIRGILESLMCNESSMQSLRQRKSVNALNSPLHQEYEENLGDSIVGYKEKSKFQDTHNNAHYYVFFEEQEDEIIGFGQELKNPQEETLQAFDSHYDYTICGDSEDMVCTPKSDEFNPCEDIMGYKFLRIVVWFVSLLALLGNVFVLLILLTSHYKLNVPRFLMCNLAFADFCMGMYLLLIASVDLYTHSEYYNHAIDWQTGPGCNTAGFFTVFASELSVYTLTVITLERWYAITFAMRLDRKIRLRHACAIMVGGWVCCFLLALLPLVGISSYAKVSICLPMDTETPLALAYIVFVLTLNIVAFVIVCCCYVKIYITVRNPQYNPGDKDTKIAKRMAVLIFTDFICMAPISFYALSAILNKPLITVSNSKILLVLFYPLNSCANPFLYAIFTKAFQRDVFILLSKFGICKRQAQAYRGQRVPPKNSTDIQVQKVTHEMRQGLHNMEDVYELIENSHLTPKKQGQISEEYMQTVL
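cAMP rise detected as CNG-channel membrane depolarization by fluorescent dye (emission 590 nm), 30 min after compound, following 60 min dye loading containing 100 uM RO 20-1724 at room temperature. Cells: TSHR/CNG HEK 293, with parental CNG HEK 293 as control.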
HEK293 cAMP cs = parental HEK293 cAMP activation (counter-screen); parental HEK293 CNG cAMP sensor, membrane potential fluorescence; Potency, µM (titrated, usually from 57.1 µM), inactives show at the highest dose activation, actives largely listed as activators; 73,000 tested, 2.5% active; also: potency is read from the fitted curve at half-maximal effect; % of control where 0% means no effect; nearly all actives have a fitted effect of over 55% in size
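Parental HEK 293 cells stably expressing a cAMP-gated CNG channel were loaded with membrane potential dye containing 100 uM RO 20-1724 for 60 min. Compound added for 30 min; depolarization read as fluorescence intensity at 590 nm.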
Ub-GFP proteasome = proteasome inhibitors stabilizing ubiquitin-GFP reporter; Ubiquitin-GFP reporter cells, proteasome inhibition, GFP fluorescence; response scale: untreated = 0%, 10 µM MG-132 = 100%; Potency, µM (series often up to 45.9 µM), for the others: at the highest dose activation (GFP accumulation), most hits filed as activators; 67,000 tested, under 10 active; active = well fitted activation curve with a large enough effect, not every such curve was filed as active; inconclusive = small, poorly fitted or top-dose-only effect, or another doubt; inactive = no such curve, though single readings can be large or run the other way; also: potency is read from the fitted curve at half-maximal effect
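U2OS cells stably expressing ubiquitin(G76V)-GFP, seeded overnight in 0.5% FBS medium, were exposed to compounds (qHTS, 46 uM to 2.9 nM) for 4 hr at 37 °C. GFP-positive cells were counted by laser cytometry (488 ex/515 em), normalized between basal and 10 uM MG-132.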
HBB splice mod = hemoglobin beta splicing modulation | 65,000 tested, 0.06% active | HBB splicing reporter cell assay, activation; EGFP reporter with mutant IVS2-654 intron; response scale: normalised to 500 nM splice-correcting PNA | Potency, µM (doses to about 46.1 µM), without a hit: at the top dose activation, hits mostly activators | AID 925; also: potency is read from the fitted curve at half-maximal effect; 0% is about no effect
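HeLa cells stably expressing EGFP interrupted by mutant beta-globin intron 2 (IVS2-654), 500/well in 2% FCS. Treated with compound for 2 days at 37C. Splicing correction scored as total well GFP intensity (488 nm excitation, 500-520 nm emission); 500 nM antisense PNA served as control.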
ERK AVP inh = blocks ERK signaling stimulated by vasopressin. HEK293-V1b, vasopressin-stimulated pERK AlphaScreen. Potency, µM (doses to about 57.5 µM), for the others: at the highest dose activity, negative = inhibition, most hits filed as inhibitors. 72,000 tested, 0.99% active; also: potency is read from the fitted curve at half-maximal effect; % is scaled to controls: 0 for no effect and ±100 for the full control effect; nearly all actives have a fitted effect of over 55% in size
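HEK293 cells stably expressing V1b receptor, preincubated 30 min at 37 °C with compound, then stimulated 5 min with 25 nM vasopressin. Phospho-ERK by AlphaScreen SureFire after 5 h RT; normalized to DMSO and vasopressin; AC50 by Hill fit.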
The depositor's hits bear a star; ? = inconclusive; nt = not tested or not shown; [ ] = remark or other dose. Unless noted, calls follow the shape of the dose curve; as a rule, active = well fitted curve in the direction sought with a large enough effect; inconclusive = small, poorly fitted or top-dose-only effect, or another doubt; inactive = no such curve, though single readings can be large; an effect the other way counts as inactive or inconclusive.

SMILES | GFP derepression | TSHR ag | HEK293 cAMP cs | Ub-GFP proteasome | HBB splice mod | ERK AVP inh
N#CCSc1nc(Nc2ccc3c(c2)OCO3)c2ccccc2n1 | -3% | -10% | 2% | 10% | 1%[57.5 µM] | 32µM*
CNC(=O)c1cc2c(cn1)[nH]c1ccccc12 | 1% | ? | ? | 1% | -1% | -16%
CCOC(=O)c1ccccc1NC(=O)CSc1nnnn1C1CCCCC1 | 0% | ? | 32µM* | 0% | -1% | 13%
CCC/C=C(\CCC)C(NS(=O)(=O)c1cccs1)c1ccc(C(=O)OC)cc1 (stereo not given) | nt | ? | ? | nt | 1% | 17%
COC(=O)[C@@H]1C[C@H]1[C@@H](NC(=O)OCc1ccccc1)c1ccccc1 | nt | ? | ? | nt | 1% | nt
CC(C)(C)c1onc(OCP(=O)(O)O)c1C[C@@H](N)C(=O)O | -2% | 4% | -9% | 3% | 1% | 18%
O=c1c(CCc2ccccc2)nc2cnc(Nc3ccccc3)nc2n1Cc1cccs1 | -2%[9.22 µM] | ? | 1.3µM* | ? | ? | -15%
CCCCCCn1c(SCC(C)C)nc2c1c(=O)[nH]c(=O)n2C | -2% | ? | 25µM* | 3% | 0%[57.5 µM] | 12%
COc1ccc(CCNc2oc(-c3ccc(C)cc3)nc2C#N)cc1OC | nt | 8% | 9% | 0% | -1% | ?
CCC[C@@H]1C[C@@]1(CCC)[C@@H](NP(=O)(c1ccccc1)c1ccccc1)c1ccc(C(=O)OC)cc1 | nt | ? | 13µM* | nt | -1% | 14%
COc1ccccc1CCn1c(=O)c(-c2ccc(Cl)cc2)nc2cncnc21 | 0%[9.22 µM] | ? | ? | -9% | 0% | ?
Brc1cc2c(cc1Cn1c(-c3cncs3)nc3ccccc31)OCO2 | 0% | ? | 7.9µM* | 8% | 2% | 5%
CN(C)C(=O)[C@]1(C)C[C@H]1[C@H](NC(=O)CNC(=O)[C@@H]1CCCN1C(=O)[C@]1(C)C[C@H]1[C@H](NC(=O)OCc1ccccc1)c1ccccc1)c1ccccc1 | nt | 17% | 22% | nt | 0% | 15%
COc1ccc(-n2nnnc2SCC(=O)Nc2cccc(C)n2)cc1OC | 2% | 7% | 16% | 0% | 5%[57.5 µM] | ?
O=C(c1cc(C(F)(F)F)cc(C(F)(F)F)c1)N1CCC2(CC1)CCN(c1ccncc1)CC2 | -2%[9.22 µM] | ? | 3.2µM* | 0% | -1% | -20%
COc1c2c(nc3ccccc13)O[C@@H]([C@@](C)(O)CO)C2 | -1% | nt | -7% | 13% | -1% | -17%
CC(C)c1cccc2c([Si](C)(C)C)c3c(nc12)-c1cccc(=O)n1C3 | nt | ? | 25µM* | nt | 0% | 65%
S=C(Nc1ccccc1)Nc1nccs1 | 32µM* | -9% | -5% | -7% | -1% | ?
CCc1c(O)nc(SCc2ccccc2)n(C(C)CC)c1=O (stereo not given) | 0% | ? | 25µM* | -3% | -2% | 15%
CCOc1ccc(/C=C/C(=O)c2cccs2)cc1 | nt | nt | nt | nt | nt | 20%
Cc1cc(C)n(-c2nc(NC(C)(C)C)nc(NC(C)(C)C)n2)n1 | 13µM* | 0% | 12% | 0% | -1%[9.22 µM] | -29%
C=C1C(C2(C)C=CC(=O)C(C)(C)C2CC(=O)OC)CC[C@@]2(C)C(c3ccoc3)OC(=O)C3OC132 (stereo not given in full) | nt | nt | nt | nt | nt | 1%
CCOC(=O)c1ccccc1NC(=O)CSc1nnc(COc2ccccc2C)n1C | 6% | ? | 16µM* | -4% | 0%[57.5 µM] | -8%
Cn1cc(-c2nc3cncnc3n(CCN)c2=O)c2ccccc21 | 0%[9.22 µM] | -8% | -16% | 1% | 0% | -15%
N#Cc1nc(COc2ccc(Br)cc2)oc1N1CCCCCC1 | 2% | ? | 25µM* | 6% | 0% | ?
SMILES | GFP derepression | TSHR ag | HEK293 cAMP cs | Ub-GFP proteasome | HBB splice mod | ERK AVP inh
O=C(c1cnn2c(C(F)(F)F)cc(-c3ccco3)nc12)N1CCCCCC1 | 2% | ? | 32µM* | 4% | 0% | 9%
C[C@@]12CCC3c4ccc(OC5C=CC(c6ccccc6)OC5CO)cc4CCC3C1CCC2=O (stereo not given in full) | nt | 18%[11.4 µM] | 12%[11.4 µM] | nt | 1%[9.22 µM] | 27%[11.5 µM]
CC1=C(\C=C/C(C)=C/C=C\C(C)=C\C(=O)Nc2ccc(O)cc2)C(C)(C)CCC1 | 0% | 11% | 1% | -3% | 4% | nt
CCOc1ccc(Br)cc1-c1noc(-c2cccs2)n1 | 0% | 25µM* | 20% | -6% | -1% | 27%
c1ccc(-n2cccc2CNC2CCCCC2)cc1 | -1% | ? | 25µM* | -8% | -2% | -7%
O=C1C(Cl)=C(NCCN2CCOCC2)C(=O)c2ncccc21 | nt | -7% | -14% | nt | -2% | -77%
O=C(C1CC1)N1CCc2cc(Br)cc(S(=O)(=O)N3CCN(c4ccccn4)CC3)c21 | -5% | ? | 16µM* | -6% | 0% | -21%
C=C(C)C(O)/C=C/c1ccccc1OC (stereo not given) | nt | -4%[11.4 µM] | -3%[11.4 µM] | nt | 0%[9.22 µM] | 11%[11.5 µM]
O=C1c2ccccc2C(=O)N1CCCCN(C(=O)c1ccco1)c1ccc(Cl)cc1 | -2% | ? | 25µM* | 16% | -1% | -2%
CCCCC[C@H](O)/C=C\[C@@H]1[C@H](O)CC(=O)[C@@H]1CCCCCCC(=O)O | 0%[20.6 µM] | ? | 0.0025µM* | -1%[20.5 µM] | 0%[20.6 µM] | -6%[25.7 µM]
C#CCCCC(=S)Nc1ccccc1 | nt | -2% | 3% | nt | 1% | 4%
Cc1ccc(Cl)cc1NC(=O)CC(O)(C(F)(F)F)C(F)(F)F | -5% | ? | 6.3µM* | -3% | -1% | -2%
NC(=O)CCn1nc(-c2ccccc2)c2ccccc2c1=O | -1% | -8% | 7% | 4% | -2% | -24%
Cc1ccc(-c2nnc(CSc3nnc(COc4ccccc4)n3-c3ccc(C)cc3)o2)cc1 | 0% | ? | 25µM* | -5% | nt | -11%
Cc1ccc(C(=O)N2CCCC(c3nc4c(nnn4Cc4ccccc4)c(=O)[nH]3)C2)cc1 (stereo not given) | 3% | ? | 25µM* | -3% | 0%[57.5 µM] | -10%
Fc1ccc(-n2c(Cc3ccccc3)nnc2SCc2nc(-c3cccs3)no2)cc1 | 0% | ? | 25µM* | 0% | 5% | -18%
CCn1c(SCC(=O)N2c3ccccc3Sc3ccccc32)nc2c1c(=O)n(C)c(=O)n2C | -2% | 20µM* | 7% | -1% | nt | 12%
CSc1nc(N)c2ncn([C@@H]3O[C@@H](COP(=O)(O)OP(=O)(O)O)[C@@H](O)[C@H]3O)c2n1 | -1% | 5% | -9% | 1% | 1% | -7%
